The record followed here is PubChem BioAssay (NCATS).

For assay [1], the target named is Rap guanine nucleotide exchange factor 3 (Homo sapiens) (UniProt O95398). The assay is described as follows: Confirmatory qHTS for antagonist of cAMP-regulated guanine nucleotide exchange factor 3 (EPAC1) (AID 1645880). Also: nearly all actives have a fitted effect of over 55% in size. Also: potency is read from the fitted curve at half-maximal effect. The gist of the method: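 Released BODIPY-GDP fluoresces less than Rap1-bound BODIPY-GDP; the signal is followed at 480/540 nm at 5-min intervals over 30 min, after 5 min at room temperature. Reactions contain 100 nM EPAC1, 250 nM RAP1B-BODIPY-GDP and 50 uM GDP; results are normalized to ATA and DMSO.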
Chain of Rap guanine nucleotide exchange factor 3 (Homo sapiens) (O95398 whole entry, looked up): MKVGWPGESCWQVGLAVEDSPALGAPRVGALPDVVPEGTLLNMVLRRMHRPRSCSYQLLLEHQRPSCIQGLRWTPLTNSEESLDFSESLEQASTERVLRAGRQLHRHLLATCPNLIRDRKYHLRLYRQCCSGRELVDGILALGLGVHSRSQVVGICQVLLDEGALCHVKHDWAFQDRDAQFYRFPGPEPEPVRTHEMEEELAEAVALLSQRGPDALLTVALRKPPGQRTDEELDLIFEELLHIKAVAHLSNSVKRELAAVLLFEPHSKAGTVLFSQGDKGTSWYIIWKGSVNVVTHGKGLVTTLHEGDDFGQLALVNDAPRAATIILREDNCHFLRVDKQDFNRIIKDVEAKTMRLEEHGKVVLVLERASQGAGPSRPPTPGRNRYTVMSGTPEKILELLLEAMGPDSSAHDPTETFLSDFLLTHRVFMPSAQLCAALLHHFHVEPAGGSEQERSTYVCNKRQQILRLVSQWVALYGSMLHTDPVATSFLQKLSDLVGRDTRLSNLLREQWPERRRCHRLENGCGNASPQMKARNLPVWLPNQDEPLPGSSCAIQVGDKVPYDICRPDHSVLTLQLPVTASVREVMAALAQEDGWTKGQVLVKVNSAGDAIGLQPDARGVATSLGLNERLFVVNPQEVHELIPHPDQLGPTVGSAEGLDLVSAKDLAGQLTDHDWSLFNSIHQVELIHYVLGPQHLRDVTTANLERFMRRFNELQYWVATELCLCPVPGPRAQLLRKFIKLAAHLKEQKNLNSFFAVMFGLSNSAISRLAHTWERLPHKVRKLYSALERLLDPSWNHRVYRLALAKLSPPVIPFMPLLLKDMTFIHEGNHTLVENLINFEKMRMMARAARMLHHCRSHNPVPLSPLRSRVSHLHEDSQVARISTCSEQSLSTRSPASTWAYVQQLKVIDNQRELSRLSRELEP
For orientation: In qHTS, concentration-response curves come from the screen itself.

Assay [2] shares this target. The assay is described as follows: Confirmatory qHTS for agonist of cAMP-regulated guanine nucleotide exchange factor 3 (EPAC1) (AID 1645881). Also: nearly all actives have a fitted effect of over 75% in size. Also: potency is read from the fitted curve at half-maximal effect.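 As to activation: EPAC1 catalysed release of BODIPY-GDP from Rap1B seen as fluorescence loss; 100% = effect of cAMP agonist control.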
For assay [3], the target named is Rap guanine nucleotide exchange factor 4 (Homo sapiens) (UniProt Q8WZA2). The assay is described as follows: Confirmatory qHTS for agonist of cAMP-regulated guanine nucleotide exchange factor 4 (EPAC2) (AID 1645884).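 Also: nucleotide exchange releases bodipy-GDP from Rap1 and this lowers its fluorescence; nearly all actives have a fitted effect of over 65% in size.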 Also: potency is read from the fitted curve at half-maximal effect. As to activation: % is scaled to controls: 0 for no effect and ±100 for the full control effect.
Chain of Rap guanine nucleotide exchange factor 4 (Homo sapiens) (Q8WZA2 whole entry, looked up): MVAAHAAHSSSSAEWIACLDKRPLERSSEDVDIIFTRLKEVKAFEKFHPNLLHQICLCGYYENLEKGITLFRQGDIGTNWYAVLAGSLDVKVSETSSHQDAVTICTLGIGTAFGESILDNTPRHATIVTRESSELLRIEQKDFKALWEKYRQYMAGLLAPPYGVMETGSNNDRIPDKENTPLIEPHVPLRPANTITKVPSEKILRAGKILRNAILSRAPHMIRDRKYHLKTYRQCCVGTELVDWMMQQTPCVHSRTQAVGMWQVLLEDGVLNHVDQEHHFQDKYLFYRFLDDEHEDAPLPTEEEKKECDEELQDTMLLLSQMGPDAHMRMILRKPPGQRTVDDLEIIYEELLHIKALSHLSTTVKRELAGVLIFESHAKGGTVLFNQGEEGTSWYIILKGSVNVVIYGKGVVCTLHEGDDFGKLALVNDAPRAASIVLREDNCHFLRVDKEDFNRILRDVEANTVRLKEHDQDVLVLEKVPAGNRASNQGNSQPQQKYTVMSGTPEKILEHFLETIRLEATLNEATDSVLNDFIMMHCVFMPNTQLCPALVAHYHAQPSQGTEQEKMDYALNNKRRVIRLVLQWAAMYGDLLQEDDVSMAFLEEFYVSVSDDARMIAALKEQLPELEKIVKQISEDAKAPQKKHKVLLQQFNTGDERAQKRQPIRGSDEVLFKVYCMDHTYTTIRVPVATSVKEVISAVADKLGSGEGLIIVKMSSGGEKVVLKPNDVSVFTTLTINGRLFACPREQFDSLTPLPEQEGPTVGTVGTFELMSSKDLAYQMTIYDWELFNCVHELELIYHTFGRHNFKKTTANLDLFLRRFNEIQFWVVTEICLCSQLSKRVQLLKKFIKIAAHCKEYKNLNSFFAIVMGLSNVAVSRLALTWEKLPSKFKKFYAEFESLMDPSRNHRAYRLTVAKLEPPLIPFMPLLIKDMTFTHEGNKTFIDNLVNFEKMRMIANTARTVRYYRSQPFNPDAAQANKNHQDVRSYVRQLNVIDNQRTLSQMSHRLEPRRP
Assay [4] has the same target. The assay is described as follows: Confirmatory qHTS for antagonist of cAMP-regulated guanine nucleotide exchange factor 4 (EPAC2) (AID 1645885). Also: nearly all actives have a fitted effect of over 25% in size. Also: potency is read from the fitted curve at half-maximal effect. As to activity change, negative = inhibition: % is scaled to controls: 0 for no effect and ±100 for the full control effect.
Assay [5] deals with Rap guanine nucleotide exchange factor 3 (Homo sapiens) (UniProt O95398). Put plainly: Counterscreen qHTS for antagonist of cAMP-regulated guanine nucleotide exchange factor 3 (EPAC1) (AID 1645888). Also: % of control where 0% means no effect. The gist of the method: (§1)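 Rap1B-BODIPY-GDP 250 nM + GDP 50 uM; cpds 7-pt, final 9.74 nM–152 uM (activator mode) or from 7.32 nM upwards (inhibitor mode); RT; FI 480/540 nm at 5 and 30 min, then ± cAMP, reread.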
On the technique in general: Counterscreens check selectivity or assay interference.

Assay [6] has the same target. Put plainly: Counterscreen qHTS for agonist of cAMP-regulated guanine nucleotide exchange factor 3 (EPAC1) (AID 1645889). Also: nearly all actives have a fitted effect of over 40% in size. Also: potency is read from the fitted curve at half-maximal effect. As to activation: % of control where 0% means no effect. The procedure, abridged:
as §1

Inconclusive results are not listed. Values without a mark were called inactive. Active and inactive are the calls of the source. Calls follow the shape of the dose curve; as a rule, active = well fitted curve in the direction sought with a large enough effect; inconclusive = small, poorly fitted or top-dose-only effect, or another doubt; inactive = no such curve, though single readings can be large; an effect the other way counts as inactive or inconclusive.

For the molecule `O=[N+]([O-])c1ccc(Cc2ccccn2)c([N+](=O)[O-])c1`, the Potency result in assay [1], in assay [2], in assay [3], in assay [5] and in assay [6] was “inactive” throughout. Moreover, the outcome in assay [4] is “inactive; activator; fitted 0.12 uM [at 12.7 µM]”.

Take `CCOC(=O)c1ccc(-c2ccc(/C=C(\C#N)C(=O)Nc3c(C)cccc3Cl)o2)cc1`: in assay [1], the Potency was 75.7 µM (active). Besides, the Potency entry in assay [2], in assay [3], in assay [4], in assay [5] and in assay [6] was “inactive” each time.

With `CCOC(=O)N1CCN(C(=O)c2cc(S(=O)(=O)N3CCc4ccccc43)ccc2OC)CC1`, the Potency result in assay [1], in assay [2], in assay [3], in assay [4], in assay [5] and in assay [6] was “inactive” throughout.

With `Cc1ccccc1CN1C(=O)c2ccccc2Sc2ccc(C(=O)O)cc21`, the Potency result in assay [1], in assay [2], in assay [3], in assay [4], in assay [5] and in assay [6] was “inactive” in each case.

Consider `COc1ccccc1/C=C/C=C1\Oc2c(ccc(O)c2CN2CCN(CCO)CC2)C1=O`, for which the Potency result in assay [1] and in assay [5] was “inactive” in each case. Moreover, the Potency in assay [2] was 100 µM (active); in assay [3], 100 µM (active); in assay [4], 84.9 µM (active); in assay [6], 39.8 µM (active).

As to `O=C1c2ccccc2C(=O)N1c1nc(-c2cccs2)cs1`, the Potency is 4.78 µM (active) in assay [1] and 60.1 µM (active) in assay [4]. For the same molecule, the Potency result in assay [2], in assay [3], in assay [5] and in assay [6] was “inactive” each time.

On to `Cc1ccc(Cn2c(SCC(=O)N/N=C/c3ccc(C)o3)nc3ccccc32)cc1`, for which the Potency in assay [1] is 47.8 µM (active). Further, the Potency entry in assay [2], in assay [3], in assay [4], in assay [5] and in assay [6] was “inactive” throughout.

`CC(=O)Nc1ccc(CNc2nc3cc(-c4ccsc4)sc3c(=O)n2C)cc1`: the Potency result in assay [1], in assay [2] and in assay [4] was “inactive” throughout. Besides, the activation in assay [3] is -3.78% [at 17.1 µM, percent relative to cAMP agonist control]; in assay [6] it was 36.9% [at 30.8 µM]. For the same molecule, the activity change, negative = inhibition in assay [5] is 16% [at 30.8 µM].

Regarding `Cc1ccsc1C(=O)OCC(=O)NCCNC(=O)COC(=O)c1sccc1C`, the Potency result in assay [1], in assay [2], in assay [3], in assay [4], in assay [5] and in assay [6] was “inactive” throughout.

Take `CCC(C(=O)NCc1ccc(OC)c(OC)c1)n1nc(C)c2c(C)n(-c3ccc(C)cc3)nc2c1=O` (stereo unspecified): the Potency result in assay [1], in assay [2], in assay [3], in assay [5] and in assay [6] was “inactive” each time. The outcome in assay [4] was “inactive [at 12.7 µM]”.

Turning to `CCOc1ccc(N2C(=O)Nc3ccccc3C2(O)C(=O)NCc2ccc(C)cc2)cc1` (stereo unspecified), the Potency entry in assay [1], in assay [2] and in assay [4] was “inactive” each time. Further, the activation was -4.83% [at 17.1 µM, percent relative to cAMP agonist control] in assay [3] and 7.84% [at 30.8 µM] in assay [6]. Besides, the activity change, negative = inhibition in assay [5] was -5.47% [at 30.8 µM].

Turning to `CN1CCC/C1=C/C=C1\SC(=S)NC1=O`, the Potency result in assay [1], in assay [4] and in assay [5] was “inactive” throughout. Further, the Potency is 89.1 µM (active) in assay [2], 100 µM (active) in assay [3] and 39.8 µM (active) in assay [6].

As for `O=C(O)c1ccc(N/N=C/c2c(F)cccc2Cl)cc1`, the Potency entry in assay [1], in assay [2] and in assay [4] was “inactive” each time. The activation in assay [3] was 2.99% [at 17.1 µM, percent relative to cAMP agonist control]; in assay [6], 3.47% [at 30.8 µM]. Further, the activity change, negative = inhibition in assay [5] is -2.2% [at 30.8 µM].

Consider `CCCCn1c(N)c(N(CC(C)C)C(=O)C2CCN(S(=O)(=O)c3ccc(C)c(C)c3)CC2)c(=O)[nH]c1=O`, for which the Potency entry in assay [1], in assay [2], in assay [3], in assay [4], in assay [5] and in assay [6] was “inactive” each time.

As for `Oc1ccc(/C=N/Nc2ncnc3c2ncn3Cc2ccccc2)cc1O`, the Potency in assay [1] was 3.55 µM (active). Moreover, the Potency entry in assay [2] and in assay [4] was “inactive” in each case. Moreover, the activation in assay [3] was 4.96% [at 17.1 µM, percent relative to cAMP agonist control]; in assay [6], 1.06% [at 30.8 µM]. Also, the activity change, negative = inhibition in assay [5] was -13.7% [at 30.8 µM].

Consider `CC(C)CCOc1ccc(C2(C)NC(=O)N(CN3CCOCC3)C2=O)cc1` (stereo unspecified), for which the Potency entry in assay [1], in assay [2], in assay [3], in assay [4], in assay [5] and in assay [6] was “inactive” in each case.

Take `O=C(NCc1ccncc1)C1Cc2c(-c3ccccc3Oc3ccccc3)ccnc2O1` (stereo unspecified): the Potency result in assay [1], in assay [2], in assay [3], in assay [4], in assay [5] and in assay [6] was “inactive” throughout.

For `COc1ccc(N2CCN(C(=O)CSc3ncn[nH]3)CC2)cc1`, the Potency entry in assay [1], in assay [2], in assay [3], in assay [4], in assay [5] and in assay [6] was “inactive” in each case.

Take `CC(C)CC1C(=O)N(Cc2cn(CCC3OCCCO3)nn2)CCS(=O)(=O)N1Cc1ccc(-c2ccccc2)cc1` (stereo unspecified): the Potency entry in assay [1], in assay [2], in assay [3], in assay [4], in assay [5] and in assay [6] was “inactive” in each case.

Regarding `CN1/C(=C\C=C2/SC(=S)NC2=O)C(C)(C)c2ccccc21`, the Potency entry in assay [1] and in assay [5] was “inactive” in each case. The Potency in assay [2] is 79.4 µM (active); in assay [3] it was 79.4 µM (active); in assay [4], 7.57 µM (active); in assay [6] it was 70.8 µM (active).

As to `COc1ccc(/C=C\c2onc(C)c2S(=O)(=O)N2CCC(C(=O)NCCC(C)C)CC2)cc1`, the Potency result in assay [1], in assay [2] and in assay [4] was “inactive” in each case. The activation in assay [3] is 8.7% [at 17.1 µM, percent relative to cAMP agonist control]; in assay [6], 19.1% [at 30.8 µM]. In assay [5], the activity change, negative = inhibition is -14.8% [at 30.8 µM].
